Results reported in PubChem BioAssay (Tox21).
“And” between values parts separate entries of the source, which are not always exact repeats. Equal entries are not always repeated. Results filed as inconclusive are left out. More than one record can exist for a structure, and the calls need not agree. The source made the active and inactive calls. Unless noted, calls follow the shape of the dose curve; as a rule, active = well fitted curve in the direction sought with a large enough effect in the repeat runs; inconclusive = weak or mixed curves; inactive = no such curve, though single readings can be large; an effect the other way counts as inactive or inconclusive.

Legend:
[1] = qHTS assay to identify small molecule agonists of H2AX (AID 1224845; active = well fitted activation curve with a large enough effect in the signal ratio in the repeat runs, not every such curve was filed as active; the % refers to the signal ratio)
In short: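 Wild-type CHO-K1 cells, plated overnight, exposed 3hr at 37C to 15 concentrations (0.76% DMSO final). Lysed, then HTRF anti-pH2AX (S139) cryptate and anti-H2AX-d2 antibodies, 24 hr room temperature; 665/620 nm emission read.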

[2] = qHTS assay to identify small molecule agonists of the hypoxia (HIF-1) signaling pathway (AID 1224846; active = well fitted activation curve with a large enough effect in the signal ratio in the repeat runs, not every such curve was filed as active; the % refers to the signal ratio)
In short: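 Reporter induction in HRE-bla ME-180 cells is taken as agonism: cells sit 5 hrs after plating, receive compounds or DMSO only, incubate 17 hrs at 37C under 5% CO2, and are loaded with CCF4-AM for beta-lactamase FRET measurement.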

[3] = qHTS assay to identify small molecule agonists of H2AX - cell viability counter screen (AID 1224847; calls by dose curve; also: top concentration of the series differs between compounds; nearly all actives have a fitted effect of over 30% in size)
In short: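 For this counter screen, overnight-attached CHO-K1 cells received test compounds (15 concentrations, 0.76% DMSO final); 3 hr later at 37C, CellTiter-Glo reagent was added and luminescence recorded after 30 min at room temperature.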

[4] = qHTS RealTime-Glo MT Cell Viability Assay in HepG2 cells - 24 hour (AID 1224867); also: nearly all actives have a fitted effect of over 50% in size
In short: (§1)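 HepG2 cells (600/well) were dispensed with RealTime-Glo reagents, incubated 5 h at 37 °C, then treated with compounds in DMSO for up to 40 h. Nonlytic NanoLuc luminescence reflecting viable cells was read at each stated time point.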

[5] = qHTS RealTime-Glo MT Cell Viability Assay in HEK293 cells - 32 hour (AID 1224868); also: nearly all actives have a fitted effect of over 50% in size; also: potency is read from the fitted curve at half-maximal effect
In short: (§2)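 HEK293 cells seeded with NanoLuc/prosubstrate reagent, rested 5 h at 37 C, then dosed and kept at 37 C up to 40 h. Nonlytic real-time luminescence from viable cells read at 0, 8, 16, 24, 32 and 40 h.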

[6] = A CellTox Green Cytotoxicity Assay to monitor cytotoxicity in HEK293 cells - 0 hour (AID 1224869); also: nearly all actives have a fitted effect of over 50% in size
In short: (§3)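 Tox21 screen in HEK293: membrane-impermeant cyanine dye fluoresces on binding dead-cell DNA; compound pinned 5 h post-seeding, plates held at 37 C, signal read repeatedly through 40 h.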

[7] = qHTS RealTime-Glo MT Cell Viability Assay in HepG2 cells - 40 hour (AID 1224870); also: nearly all actives have a fitted effect of over 50% in size
In short: (§4)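 HepG2 cells (600/well) mixed with RealTime-Glo MT reagent, settled 5 h at 37 C/5% CO2 before compound addition. Nonlytic NanoLuc luminescence from viable-cell prosubstrate reduction read repeatedly during 40 h treatment at 37 C.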

[8] = A CellTox Green Cytotoxicity Assay to monitor cytotoxicity in HEK293 cells - 40 hour (AID 1224871); also: nearly all actives have a fitted effect of over 45% in size; also: potency is read from the fitted curve at half-maximal effect
In short: as §3

[9] = qHTS RealTime-Glo MT Cell Viability Assay in HEK293 cells - 16 hour (AID 1224872); also: nearly all actives have a fitted effect of over 50% in size; also: potency is read from the fitted curve at half-maximal effect
In short: as §2

[10] = qHTS RealTime-Glo MT Cell Viability Assay in HepG2 cells - 8 hour (AID 1224873); also: nearly all actives have a fitted effect of over 55% in size
In short: as §4

[11] = qHTS RealTime-Glo MT Cell Viability Assay in HEK293 cells - 40 hour (AID 1224874); settings: RealTime-Glo luminescence; max response: stronger effect = lower value; also: nearly all actives have a fitted effect of over 50% in size; also: potency is read from the fitted curve at half-maximal effect
In short: (§5)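 HEK293 + NanoLuc + prosubstrate, 600 cells/well; 5 h, 37 C/5% CO2; compound 23 nL in DMSO by pintool; 37 C; luminescence read at 0, 8, 16, 24, 32 and 40 h time points.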

[12] = A CellTox Green Cytotoxicity Assay to monitor cytotoxicity in HEK293 cells - 24 hour (AID 1224875); also: nearly all actives have a fitted effect of over 45% in size
In short: as §3

[13] = A CellTox Green Cytotoxicity Assay to monitor cytotoxicity in HepG2 cells - 16 hour (AID 1224876); also: nearly all actives have a fitted effect of over 45% in size
In short: (§6)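 Measurements at 0, 8, 16, 24, 32 and 40 h of treatment captured CellTox Green fluorescence in HepG2 cells that had been co-plated with reagent and preincubated 5 h at 37 C/5% CO2.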

[14] = qHTS RealTime-Glo MT Cell Viability Assay in HepG2 cells - 32 hour (AID 1224877); also: nearly all actives have a fitted effect of over 55% in size
In short: as §1

[15] = A CellTox Green Cytotoxicity Assay to monitor cytotoxicity in HepG2 cells - 24 hour (AID 1224878); also: nearly all actives have a fitted effect of over 45% in size; also: potency is read from the fitted curve at half-maximal effect
In short: as §6

[16] = A CellTox Green Cytotoxicity Assay to monitor cytotoxicity in HepG2 cells - 40 hour (AID 1224879); also: nearly all actives have a fitted effect of over 40% in size; also: potency is read from the fitted curve at half-maximal effect
In short: as §6

[17] = qHTS RealTime-Glo MT Cell Viability Assay in HEK293 cells - 0 hour (AID 1224880)
In short: as §5

[18] = A CellTox Green Cytotoxicity Assay to monitor cytotoxicity in HEK293 cells - 32 hour (AID 1224881); also: nearly all actives have a fitted effect of over 40% in size; also: potency is read from the fitted curve at half-maximal effect
In short: as §3

[19] = qHTS assay to identify small molecule antagonists of the estrogen related receptor (ERR) signaling pathway from Tox21 library (AID 1224848); also: nearly all actives have a fitted effect of over 50% in size; also: potency is read from the fitted curve at half-maximal effect
In short: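 Quantitative high-throughput format: ERR reporter cells (2,000/well) pre-incubated 6 h, treated 18 h at 37 C with compounds in DMSO alongside positive and negative controls, then read by ONE-Glo luminescence.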

[20] = qHTS assay to identify small molecule agonists of the estrogen related receptor (ERR) signaling pathway from Tox21 library (AID 1224849; calls by dose curve; also: nearly all actives have a fitted effect of over 15% in size); settings: ERR reporter cell line, ONE-Glo luciferase, 18 h
In short: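 Tox21 compounds tested for ERR agonism in an NTP reporter cell line: 18 h treatment at 37 C, then ONE-Glo luminescence.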
% is scaled to controls: 0 for no effect and ±100 for the full control effect.

CC(=O)/C=C/C1=C(C)CCCC1(C)C
inactive: Potency [1] | outcome [2] | Potency [3] | outcome [4] | Potency [5] | Potency [6] | outcome [7] | Potency [8] | Potency [9] | outcome [10] | max response [11] -10% and 2.42% and 0.0931% | Potency [12] | Potency [13] | outcome [14] | Potency [15] | Potency [16] | Potency [17] | Potency [18]

O=C1CCCCCN1
inactive: Potency [1] | outcome [2] | Potency [3] | Potency [19] | activity change, positive = activation ([20]; at 92.4 µM (top of the series)) 0.0496% and -0.16% | Potency [5] | Potency [6] | outcome [7] | Potency [8] | Potency [9] | outcome [10] | max response [11] -1.34% and -3.41% | Potency [12] | Potency [13] | outcome [14] | Potency [17] | Potency [18]

COC(=O)c1ccc(C=O)cc1
inactive: Potency [1] | outcome [2] | Potency [3] | Potency [19] | activity change, positive = activation ([20]; at 92.4 µM (top of the series)) -0.881% | outcome [4] | Potency [5] | Potency [6] | outcome [7] | Potency [9] | outcome [10] | max response [11] -13.1% and 1.66% | Potency [12] | outcome [14] | Potency [15] | Potency [17] | Potency [18]

COC1=CC(=O)C[C@@H](C)[C@]12Oc1c(Cl)c(OC)cc(OC)c1C2=O
active: Potency [19] 4.81 µM and 7.7 µM and 5.96 µM | Potency [16] 24.3 µM and 21.9 µM and 26.8 µM
38.6 µM (active) and inactive: Potency [15]
inactive: Potency [1] | outcome [2] | Potency [3] | activity change, positive = activation ([20]; at 42.5 µM (top of the series)) -32% | activity change, positive = activation ([20]; at 92.4 µM (top of the series)) -36.3% and -39.4% | outcome [4] | Potency [5] | Potency [6] | outcome [7] | Potency [9] | outcome [10] | max response [11] -25.7% | Potency [12] | Potency [13] | outcome [14] | Potency [17] | Potency [18]

O=C(OCc1ccccc1)c1ccccc1
43.8 µM (active) and inactive: Potency [8] | Potency [18]
inactive: Potency [1] | outcome [2] | Potency [3] | Potency [19] | activity change, positive = activation ([20]; at 92.4 µM (top of the series)) 13.6% | Potency [5] | Potency [6] | outcome [7] | Potency [9] | outcome [10] | max response [11] -12% and 0.176% and 2.06% | Potency [12] | Potency [13] | outcome [14] | Potency [16] | Potency [17]

CCCCOCCOCCOC(C)=O
inactive: Potency [1] | outcome [2] | Potency [3] | Potency [19] | activity change, positive = activation ([20]; at 92.4 µM (top of the series)) 0.387% and 1.02% | Potency [5] | Potency [6] | outcome [7] | Potency [8] | Potency [9] | outcome [10] | max response [11] 7.04% and 1.04% | Potency [12] | outcome [14] | Potency [15] | Potency [16] | Potency [17] | Potency [18]

C[C@]12C=CC(=O)C=C1CC[C@@H]1[C@@H]2C(=O)C[C@@]2(C)[C@H]1CC[C@]2(O)C(=O)CO
inactive: Potency [1] | outcome [2] | Potency [3] | outcome [4] | Potency [5] | Potency [6] | outcome [7] | Potency [8] | Potency [9] | outcome [10] | max response [11] -10.3% and 0.237% and 8.61% | Potency [12] | outcome [14] | Potency [15] | Potency [17] | Potency [18]

NC(=O)N1c2ccccc2C=Cc2ccccc21
inactive: Potency [1] | outcome [2] | Potency [3] | Potency [5] | Potency [6] | outcome [7] | Potency [8] | Potency [9] | outcome [10] | max response [11] -19.3% and 0.148% | Potency [12] | Potency [13] | outcome [14] | Potency [15] | Potency [16] | Potency [17] | Potency [18]
active: Potency [11] 34.5 µM

O=C(O)Cc1cccc2ccccc12
inactive: Potency [1] | outcome [2] | Potency [3] | outcome [4] | Potency [5] | Potency [6] | outcome [7] | Potency [9] | outcome [10] | max response [11] 0.279% and 2.27% and -0.352% | Potency [12] | Potency [13] | outcome [14] | Potency [15] | Potency [16] | Potency [17] | Potency [18]

COc1cc(C=O)ccc1O
inactive: Potency [1] | outcome [2] | Potency [3] | outcome [4] | Potency [5] | Potency [6] | outcome [7] | Potency [9] | outcome [10] | max response [11] 0.342% and 3.21% and 2.85% | Potency [12] | outcome [14] | Potency [17] | Potency [18]

CCCCCCCCCCCCCC(=O)OC(C)C
inactive: Potency [1] | outcome [2] | Potency [3] | Potency [6] | outcome [7] | Potency [8] | outcome [10] | max response [11] 1.2% and -0.28% | Potency [12] | outcome [14] | Potency [16] | Potency [17] | Potency [18]
inactive and 4.36 µM (active): Potency [9]
active: Potency [11] 2.75 µM
inactive and 2.45 µM (active): Potency [5]

CCCCOCCOCCSC#N
inactive: Potency [1] | outcome [2] | Potency [3] | outcome [4] | Potency [5] | Potency [6] | outcome [7] | Potency [9] | outcome [10] | max response [11] 7.99% and 2.19% | Potency [12] | outcome [14] | Potency [15] | Potency [17] | Potency [18]
